Data reported in PubChem BioAssay AID1063 (University of Pittsburgh Molecular Library Screening Center, 2008).
The campaign covered roughly 200,000 compounds. About 18,000 (9%) were called active. The sample as a whole holds a higher share of actives than the screen did. A number with no mark means an inactive call. Cut-off read from the data, not from the text of the source: active = inhibition above about 50%; inactive = the rest.

Assay: antileishmanial activity against promastigotes – primary screen (AID 1063);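 note: promastigotes grown with compound for 44 hours at 28 °C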
Details: Leishmania major promastigotes, resazurin fluorescence viability; at 10 µM; hits give high values

| Structure (SMILES) | inhibition |
| --- | --- |
| COc1cccc(NC(=O)c2nn(C34CC5CC(CC(C5)C3)C4)cc2[N+](=O)[O-])c1 | 66.2% (active) |
| CCCCC(NC(=O)c1cccc(Br)c1)C(=O)O (stereo not given) | 21.1% |
| COc1ccc(-n2nnnc2SCC(=O)Nc2ccccc2)cc1 | -4.13% |
| CCCCN(CC(=O)NC(C)(C)C)C(=O)C(=O)Nc1ccc2c(c1)OCCO2 | -6.64% |
| Cn1nc(-c2ccccc2)c(CO)c1Sc1ccccc1 | 18.3% |
| CCOc1ccc(C(=O)Nc2nccs2)cc1[N+](=O)[O-] | 48.5% |
| O=c1cc(CO)oc(C(Nc2cccc(C(F)(F)F)c2)c2ccccn2)c1O (stereo not given) | 2.74% |
| O=[N+]([O-])c1ccc(C=Nc2ccc(Cl)cc2Cl)s1 | 100% (active) |
| NS(=O)(=O)c1ccc(CNC(=O)c2ccc(Cl)cc2[N+](=O)[O-])cc1 | 52.1% (active) |
| CCn1c(COc2ccccc2)nnc1SCC(=O)NCc1ccco1 | -5.1% |
| CC(=O)c1cccc(CN2CCC(CO)(Cc3ccccc3)CC2)c1 | 14% |
| Cn1nc(C(F)(F)F)c2cc(C(=O)N3CCOCC3)sc21 | -2.24% |
| CC(=O)NCCn1c(SCC(=O)Nc2ccc(C)cc2)nc2ccccc2c1=O | 0.63% |
| O=C(CCN1C(=O)c2ccccc2C1=O)NCCCn1ccnc1 | -10.1% |
| O=C(Nc1cccc(NC(=O)c2ccco2)c1)c1cnccn1 | 20.6% |
| O=C1c2cccnc2C(Nc2ccc(S(=O)(=O)N3CCCCCC3)cc2)N1Cc1ccccc1 (stereo not given) | 54.9% (active) |
| Cc1ccc(C(C[N+](=O)[O-])c2c(C)cc3ccccn23)cc1 (stereo not given) | 100% (active) |
| CC(=O)NCC(=O)N1CCCC(C(=O)c2ccc3c4c(cccc24)CC3)C1 (stereo not given) | 1.15% |
| Cc1ccc(NC(=O)c2cc([N+](=O)[O-])ccc2Cl)c(O)c1 | 15.1% |
| Cc1ccc(NC(=O)c2csc3c2CCCC3)cc1 | 12.4% |
| COC(=O)c1cccnc1NC(=S)NC(C)C | -3.71% |
| O=C(CCCN1C(=O)/C(=C\c2ccco2)SC1=S)Nc1cccc2ccccc12 | 30.1% |
| COc1ccc(C2CC(c3cccs3)=NN2C(=O)COC(=O)c2cc3ccccc3cc2O)cc1OC (stereo not given) | 58% (active) |
| CC(=O)C1=C(C)NC(C)=C(C(C)=O)C1c1cn(-c2ccccc2)nc1-c1cccs1 | 79.7% (active) |

| Structure (SMILES) | inhibition |
| --- | --- |
| S=c1[nH]nc(-c2cccnc2)n1/N=C/C(Cl)=C\c1ccccc1 | 86% (active) |
| C/C(=N\NC(=O)CSc1nc2ccccc2c(=O)n1-c1ccccc1C)c1cccs1 | 91% (active) |
| Cc1ccc(NC(=O)CN2CCCCC2)c2c1CC(C)(C)O2 | 3.82% |
| CC(C)C(=O)Nc1ccc2oc(=O)ccc2c1 | 2.46% |
| O=C(CN1CCOCC1)Nc1ccccc1 | -4.08% |
| CN(Cc1nc2ccccc2c(=O)[nH]1)Cc1cc(=O)oc2ccc3ccccc3c12 | 14.2% |
| C=CCN1C2CCCC1CC(NC(=S)Nc1cccc(OC)c1)C2 (stereo not given) | 54.3% (active) |
| CC(=O)OC(COc1ccc(F)cc1)Cn1cnc2ccccc21 (stereo not given) | -0.28% |
| CCOC(=O)N1CCC(=NNC(N)=O)CC1 | -11.1% |
| C/C(N)=C(/C#N)C(=O)COC(=O)CNS(=O)(=O)c1ccc(C)cc1 | -2.53% |
| CCC(C(=O)OCCN(CC)CC)c1ccccc1 (stereo not given) | -7.09% |
| CCOCCCNS(=O)(=O)Cc1ccccc1 | -9.59% |
| COc1ccc2[nH]c(=O)c(CNc3ccc(C)c(C)c3)cc2c1 | 98.6% (active) |
| Cc1cc(C)nc(Nc2ncn[nH]2)n1 | -7.12% |
| CSc1nc2ccc(NC(=O)c3c(F)cccc3F)cc2s1 | 15.7% |
| O=C(NNc1ncnc2c1cnn2-c1ccccc1)c1ccco1 | -5.13% |
| OC(CN=c1sc2ccccc2n1CC(O)COc1ccccc1)COc1ccccc1 (stereo not given) | 63.1% (active) |
| C/C(=N\NC(=O)c1cccc(N2CCCC2=O)c1)c1ccc(N)cc1 | -3.01% |
| COc1cccc(N2CC(C(=O)Nc3c(C)cccc3C)CC2=O)c1 (stereo not given) | 2.01% |
| CS/C(=C\[N+](=O)[O-])Nc1ccc(C)cc1 | -1.56% |
| CCN1C(=O)/C(=C\N2CCN(c3ccccc3)CC2)SC1=S | 0.18% |
| O=C(Nc1nc(-c2ccc(-c3ccccc3)cc2)cs1)c1cnccn1 | 47.8% |
| COc1ccccc1OCCC(=O)OCC(=O)NC(=O)NC(C)(C)C | -5.7% |
| COC(=O)c1ccccc1NS(=O)(=O)c1ccc2[nH]c(=O)[nH]c2c1 | 86.2% (active) |

| Structure (SMILES) | inhibition |
| --- | --- |
| CCc1nnc(NC(=O)CSc2nnnn2-c2cccc(C(C)=O)c2)s1 | -4.47% |
| O=C(N/N=C/c1ccc(O)cc1)/C(=C/c1ccc([N+](=O)[O-])cc1)NC(=O)c1ccccc1 | -2.54% |
| O=C(CCC(=O)OCc1ccc(Cl)cc1)Nc1ccccc1 | -2.39% |
| O=C1/C(=C\c2cccnc2)CN(Cc2ccccc2)C/C1=C\c1cccnc1 | 100% (active) |
| Cc1ccc(NC(=O)Cn2c(=O)n(CCC(=O)NC3CCN(Cc4ccccc4)CC3)c(=O)c3ccccc32)cc1 | 0.09% |
| Cc1ccc(S(=O)(=O)N2CCOCC2)cc1C(=O)OC1CCCCC1=O (stereo not given) | 1.9% |
| Cc1ccc(C(=O)COC(=O)CCCC(=O)NC2CCCCC2)cc1[N+](=O)[O-] | 33.2% |
| CCC1CCCCN1C(=O)CSc1nc(C)cc(C)n1 (stereo not given) | 11.3% |
| CC1=C(C(=O)N(C)C)C(c2ccccc2OC(F)F)NC(=O)N1 (stereo not given) | -4.21% |
| O=C(CC1Nc2ccccc2NC1=O)Nc1ccccc1NC(=O)CC1Nc2ccccc2NC1=O (stereo not given) | -4.12% |
| C/C(N)=C(/C#N)C(=O)COC(=O)C1CCN(C(=O)c2ccc(Cl)cc2)CC1 | -2.84% |
| Cc1ccc(SCCC(=O)Nc2cc(C)on2)cc1 | -6.06% |
| Cn1cnnc1SCC(=O)Nc1ccc(N2CCOCC2)cc1 | -5.65% |
| Cc1cc(C)n(CCNCc2c(C(=O)N3C[C@@H](C)O[C@@H](C)C3)nc3ccc(Cl)cn23)n1 | -6.81% |
| CN(NC(=O)C1CC(=O)N(c2ccccc2)C1)C1=NS(=O)(=O)c2ccccc21 (stereo not given) | -0.26% |
| COc1cccc(CNC(=O)CCN2C(=S)NC(C)(C)CC2C)c1 (stereo not given) | -13.5% |
| O=C(NC1CCCC1)C(c1ccc(N2CCOCC2)cc1)N(C(=O)c1ccco1)c1ccccc1F (stereo not given) | 3.7% |
| Cc1ccc(C(=O)N2CC(=O)Nc3ccccc32)o1 | -0.84% |
| CCOC(=O)Cc1ncccc1C(=O)Nc1ccc(OC)cc1 | -2.87% |
| C=C(C)CNC(=S)N/N=C/c1ccccc1OCC(=O)O | -1.38% |
| COc1ccc2nc(Nc3nc(-c4ccncc4)cs3)sc2c1 | 7.68% |
| COc1ccccc1-c1nnc(NC(=O)c2ccc3ncsc3c2)o1 | 80.7% (active) |
| Fc1ccccc1Cn1cnc(NC(=S)NCCc2ccccc2)n1 | -2.69% |
| COC(=O)C(C)NC(=O)COc1ccc2ccccc2c1 (stereo not given) | 9.52% |

| Structure (SMILES) | inhibition |
| --- | --- |
| CCN1CCC2(CCN(Cc3cn[nH]c3-c3ccc(OC)c(F)c3)C2)C1 (stereo not given) | 1.79% |
| O=C(O)CSc1nnc(-c2ccc3c(c2)OCO3)n1-c1ccccc1 | -2.94% |
| CCOC(=O)c1c(NC(=O)C2CC=CCC2C(=O)O)sc(C)c1CC (stereo not given) | 0.64% |
| S=C(NCCc1ccccc1)NCc1ccccc1Cl | -3.26% |
| Cc1ccccc1N1C(=O)C(Oc2ccc(Cl)cc2)C1CNCC1CCCO1 (stereo not given) | 14.7% |
| CN(C)/C=C(/C(=O)c1ccccc1)S(=O)(=O)c1ccc(Cl)cc1 | -6.81% |
| COc1ccc(S(=O)(=O)N2CCOCC2)cc1NC(=O)CSc1ncnc2ccccc12 | 23% |
| CCN(c1ccccc1)S(=O)(=O)c1ccc(N)cc1 | -4.44% |
| O=C(O)CCc1nc2cc(Cl)ccc2n(Cc2ccccc2)c1=O | -0.11% |
| O=C(c1ccccc1)N1CCN(c2ccc([N+](=O)[O-])c(NCc3ccco3)c2)CC1 | 65.6% (active) |
| O=C(c1ccccc1Cl)N(Cc1ccccc1F)N1C(=O)CCCC1=O | -3.99% |
| Cc1[nH]c2ccccc2c1SCC(=O)Nc1nccs1 | 2.27% |
| CC(=O)NC(Cc1ccccc1)C(=O)NC1CCN(c2ncccc2[N+](=O)[O-])CC1 (stereo not given) | 57.3% (active) |
| Cc1noc(NS(=O)(=O)c2ccc(N/C=C/C(=O)c3ccccc3)cc2)c1C | -14.2% |
| COc1cc(/C=N\Nc2ccc([N+](=O)[O-])cn2)ccc1OCC(=O)O | 4.37% |
| CCCCCOc1ccc(CSC2=NCCN2)cc1[N+](=O)[O-] | 88.3% (active) |
| COc1cccc(CC2(CO)CCN(Cc3cnc(-c4cccc(C)c4)nc3)CC2)c1 | 4.89% |
| COc1ccc(C)cc1Nc1nc(-c2c(C)[nH]c3ccccc23)cs1 | 97.8% (active) |
| COc1ccc(OCC(=O)Nc2cc(C)c(Cl)cc2OC)c([N+](=O)[O-])c1 | 0.64% |
| CCn1c(=O)cc(OCC(=O)NCCCN2CCN(c3cccc(Cl)c3)CC2)c2ccccc21 | 23.9% |
| CCOC(=O)N1CCN(C(=O)c2nn(-c3ccc(C)cc3)c(=O)c3c2c2ccccc2n3C)CC1 | -5.83% |
| C/C=N/NC(=O)CCCC(=O)N/N=C/C | 13.8% |
| O=C1NC(c2cccc(Cl)c2)Nc2ccccc21 (stereo not given) | -1.93% |
